About 83,000 compounds went through this panel and 20% of them were active in at least one assay; those are over-represented in the sample as a whole.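 96-well plates, one dose, 48 hours. Percent growth reported; active if below 10.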 A number with no mark means an inactive call. Activity calls are given as the source filed them.
These compounds were tested on MDA-MB-468 breast (assay: NCI-60 one-dose screen, 48 h (100 = growth as untreated, 0 = no growth, -100 = all killed)). Details: 10 µM unless noted.

Row | Structure (SMILES) | growth
1 | COc1ccc(C(=O)Nn2c(NCC(=O)N3c4ccccc4Sc4ccccc43)nnc2-c2ccc(O)cc2)cc1 | 107%
2 | CSc1nc2c(c(=O)n1C)N=C1c3ccccc3C(=O)C1C(c1ccccc1)N2 (centres undefined) | 54.8%
3 | Cc1ccc(NS(=O)(=O)c2ccc3c(c2)C(=O)CC(c2ccc(C(=O)C(C)C)cc2)N3)cc1C (centres undefined) | -3.79% (active)
4 | Cc1cc(C)c(CC(=O)O)c(C)c1 | 111%
5 | S=C(Cc1ccccc1)N1CCN(c2ccccc2Cl)CC1 | 101%
6 | Cc1ccc2c(c1)C(C)Cc1c(ncnc1-n1cnc3cc(C)ccc31)N2C (centres undefined) | 9.76% (active)
7 | COc1ccc(Nc2ncnc3ccc(-c4cncc(NS(C)(=O)=O)c4)cc23)cc1Cl | -10.1% (active)
8 | Cc1c2c[n+](C(C)C)ccc2c(C)c2c1[nH]c1ccccc12 | -37% (active)
9 | COc1ccc(-c2ccc(-c3ccc(C(=N)N)cn3)s2)cc1OC | 92.6%
10 | COc1ccc(Cn2c(Br)c3c(c2Br)-c2nc(NC(=O)c4ccc(OC)cc4)sc2CC3)cc1 | 83.5%
11 | CN1CCN(C(=O)OCc2nc3c(N4CCOCC4)nc(Cl)nc3n2C)CC1 | -69.4% (active)
12 | CCOC(=O)NNc1cccc(Cl)c1 | 98.2%
13 | CCCCCCN1CCN(Cc2ccc(N(CC)CC)cc2)C(=O)C1=O | 22.9%
14 | O=C(Nc1cccc(F)c1)c1cc(=O)[nH]c2cc(Br)ccc12 | 55.3%
15 | NCCCNc1nc2ccccc2c2c(=O)c3cccc(F)c3sc12 | -11.3% (active)
16 | O=S(=O)(NCC[C@@H]1C[C@H]1c1ccc2ccccc2c1)c1ccc(C(F)(F)F)cc1 | 72.3%
17 | COc1ccc(C(=O)/C=C/c2ccc(Oc3nc(NCCO)nc(N4CCOCC4)n3)c(OC)c2)cc1 | 63.4%
18 | CCOC(=O)/C=C(/C)Sc1cc(O)c2ccccc2c1O | 29.9%
19 | CCCCCCCCC(=O)Nc1ccc(O)cc1 | 100%
20 | CCOC(=O)c1ccccc1NC1=C(Cl)C(=O)c2nc(C)ccc2C1=O | 97.3%

Row | Structure (SMILES) | growth
21 | CNC(=O)c1cc(Oc2ccc3nc(NC(C)=O)sc3c2)ccn1 | 100%
22 | CCCCCCCCN(CCCCCCCC)CC(O)c1cc(Cl)ccc1OC (centres undefined) | 32.6%
23 | COC(=O)/C(CCC=C(C)C)=C1\[C@@H](OC(C)=O)C[C@@]2(C)[C@H]1C[C@@H](O)[C@H]1[C@@]3(C)CC[C@H](NCCCNCCCCNCCCN)[C@@H](C)[C@@H]3CC[C@@]12C | 78.5%
24 | N#Cc1c2c(c(N)[nH]c1=O)C(=O)NC2(O)c1ccccc1 (centres undefined) | 104%
25 | CSc1nc2[nH]ncc2c(=O)[nH]1 | 92.6%
26 | Cc1nc2c3c(ncn2n1)Oc1c(c(=O)[nH]c2ccccc12)C3c1ccc(Cl)cc1 (centres undefined) | 109%
27 | O=C1C(=O)c2ccccc2C(O)=C1CCCc1ccc(C2CCCCCC2)cc1 | 5.94% (active)
28 | O=C(Nc1ccc(N2CCNCC2)cn1)c1[nH]ncc1Nc1ncnc2sccc12 | -59.5% (active)
29 | CC(C)Cc1ccc(C(C)C(=O)NCc2ccc(Cn3c(=O)sn(-c4ccc(Cl)cc4)c3=O)cc2)cc1 (centres undefined) | 54.4%
30 | COc1ccc(-c2nn(-c3cccc(Cl)c3)cc2-c2c(C#N)c(N)n(N)c(=O)c2C#N)cc1 | 56.1%
31 | COc1ccc(C(=O)c2sc3nc(-c4ccccc4OC)ccc3c2N)cc1OC | 66.9%
32 | CN(C)CC1C(=O)O[C@H]2[C@H]1CC/C(COC(=O)c1cc3ccccc3[nH]1)=C\CC[C@@]1(C)O[C@@H]21 (some centres undefined) | -59.8% (active)
33 | COc1ccc(Nc2ncc(I)c(NCCCNC(=O)C3CCC3)n2)cc1 | -14.9% (active)
34 | CCOC(=O)c1ccc(N=Cc2sc(=O)[nH]c2O)cc1 | 98.6%
35 | O=c1[nH]cnc2nc[nH]c12 | 100%
36 | NC1(c2ccc(-c3nc4ccn5c(=O)[nH]nc5c4cc3-c3ccccc3)cc2)CCC1 | -32.4% (active)
37 | Cn1cnc2c(F)c(Nc3ccc(Br)cc3F)c(C(=O)NOCCO)cc21 | 97.3%
38 | C=CCNC(=S)NN | 56.5%
39 | O=C(Nc1nc(-c2ccc(Cl)cc2)cs1)c1cc(O)c(O)c(O)c1 | 55.8%

Source: PubChem BioAssay (NCI)
